Screening results from PubChem BioAssay.
Only some compounds are listed: those with a hit (about 3.5% of all), similar ones and a draw of the others.
FBW7 activator = human FBW7 E3 ligase activation, primary screen | hit rate 0.13% among 650,000 | AlphaScreen FBW7–phospho-cyclin E peptide binding, activator screen | Q969H0 | normalized activity (activation), % at 26.1 µM; in the data active = normalized activity above about 1.9%;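 also: purified mutant Fbw7 with reduced substrate affinity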
MITF inh = inhibitors of human MITF | O75030 | AlphaScreen MITF homodimerization, bead proximity signal | inhibition, % at 2.6 µM | hit rate 0.91% among 650,000; in the data active = inhibition above about 50%
TEAD-YAP inh = TEAD-YAP interaction inhibition | HEK-TIYL cells, TEAD-Gal4/YAP UAS-luciferase luminescence | inhibition, % at 9.12 µM | hit rate 1.4% among 640,000; in the data active = inhibition above about 32%
GPR151 activ = activators of human GPR151; activation, % at 11.2 µM; Q8TDV0; hit rate 1% among 650,000; PathHunter beta-arrestin GPR151 cells, luminescence; in the data active = activation above about 4.9%
Target sequence (Q8TDV0 whole entry, looked up): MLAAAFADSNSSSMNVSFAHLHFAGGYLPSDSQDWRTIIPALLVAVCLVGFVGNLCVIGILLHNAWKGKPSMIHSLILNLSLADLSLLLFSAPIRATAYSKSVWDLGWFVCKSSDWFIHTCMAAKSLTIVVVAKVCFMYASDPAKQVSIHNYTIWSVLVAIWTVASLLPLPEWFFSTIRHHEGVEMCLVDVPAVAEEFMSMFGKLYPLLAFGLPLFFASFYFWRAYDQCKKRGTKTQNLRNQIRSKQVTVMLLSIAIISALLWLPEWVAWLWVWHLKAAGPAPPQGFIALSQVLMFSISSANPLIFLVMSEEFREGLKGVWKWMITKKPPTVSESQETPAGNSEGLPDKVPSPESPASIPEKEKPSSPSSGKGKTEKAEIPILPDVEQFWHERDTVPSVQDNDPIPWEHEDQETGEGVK
GPR151 conf act = human GPR151 activation, confirmation screen. shares compounds with GPR151 activ. GPR151 PathHunter beta-arrestin cells, luminescence, 90 min; % of EA-reagent control over plate median. activation, % at 11.2 µM. 6,700 tested, under 10 active;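 active = mean percent activation across replicates above the confirmation screen cutoff of 4.91%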
GPR119 ag = counter-screen for GPR151 activators: effect on human GPR119; shares compounds with GPR151 activ; GPR119 PathHunter beta-arrestin cells, luminescence, 90 min; 0 = compound-well median, 100 = enzyme-acceptor control; activation, % at 11.2 µM; hit rate 0.3% among 6,700; AID 1508611;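 active = mean percent activation in the counterscreen above 29.09%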;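 also: counterscreen on off-target GPR119 to flag nonselective hits from the GPR151 activator screen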
Large screens that a line does not name were inactive (follow-up assays come after a bar, where shown).

O=C(O)CCC(=O)Nc1cccc(-c2nnc(-c3ccccc3)o2)c1	GPR151 activ 5.0 | GPR151 conf act inactive | GPR119 ag inactive
CC(=O)NN1C(=O)/C(=C/c2cccc(O)c2)SC1=S	GPR151 activ 6.3 | GPR151 conf act inactive | GPR119 ag inactive
CC(=O)N1CCc2cc(Br)cc(S(=O)(=O)Nc3ccc(C)cc3)c21	none
CCOC(=O)C1=CN(Cc2ccc(OC)c(OC)c2)C=C(C(=O)OCC)C1c1cc(Cl)c(O)c(OC)c1	none
CCCCNC(=O)C1C2C=CC3(CN(Cc4ccccc4Cl)C(=O)C13)O2 (stereo not drawn)	GPR151 activ 5.7 | GPR151 conf act inactive | GPR119 ag inactive
O=C(CCC1CCCCC1)NNC(=O)c1cnccn1	GPR151 activ 6.5 | GPR151 conf act inactive | GPR119 ag inactive
COc1cccc(/C=N\N=c2\sc3ccccc3n2C)c1OC	none
CC(C)CC(NC(=O)c1cccc(Br)c1)C(=O)O (stereo not drawn)	none
O=C(CCc1nnc(C2(c3ccc(Cl)cc3)CCC2)o1)NCc1cccnc1	GPR151 activ 4.9 | GPR151 conf act inactive | GPR119 ag inactive
CN1/C(=C\C=C2/SC(=Nc3ccc4ccccc4c3)N(c3ccccc3)C2=O)Sc2ccc([N+](=O)[O-])cc21	none
O=C(COC(=O)c1cc(=O)[nH]c(=O)[nH]1)Nc1cccc(C(F)(F)F)c1	none
c1ccc2c(c1)CCN(CCCNc1nc3ccccc3n3nnnc13)C2	GPR151 activ 6.7 | GPR151 conf act inactive | GPR119 ag inactive
CCOc1c(S(=O)(=O)NC2CC(C)(C)NC(C)(C)C2)ccc(Cl)c1Cl	none
O=C(CN1CCN(Cc2ccccc2)CC1)NCC1COc2ccccc2O1 (stereo not drawn)	GPR151 activ 9.2 | GPR151 conf act inactive | GPR119 ag inactive
O=C(N/N=C/c1c(O)c([N+](=O)[O-])cc2oc3c(c12)CCCC3)c1ccc(O)cc1O	none
COc1ccc(N2CC(O)=C(c3nc4ccccc4[nH]3)C2=N)cc1Cl	GPR151 activ 6.0 | GPR151 conf act inactive | GPR119 ag inactive
O=C(CSc1nnc(-c2ccco2)o1)c1ccc2c(c1)OCCO2	GPR151 activ 11.7 | GPR151 conf act inactive | GPR119 ag inactive
COc1ccc(C(=O)COC(=O)C(CC(C)C)N2C(=O)c3ccccc3C2=O)cc1 (stereo not drawn)	none
COc1ccc(CCNc2nc(-c3cccc(N)c3)nc3c2ncn3Cc2ccc(C(F)(F)F)cc2)cc1	none
Cc1cccc(-n2ncc3c(NCCc4c[nH]c5ccccc45)ncnc32)c1	none
CC(C)CC(c1nnnn1C1CCCCC1)N1CCN(C(=O)c2ccco2)CC1 (stereo not drawn)	none
Cc1sc2nc(Cc3ccccc3)n(C3CCN(CC(N)=O)CC3)c(=O)c2c1C	GPR151 activ 6.1 | GPR151 conf act inactive | GPR119 ag inactive
O=C(NCc1ccccc1F)c1cc2cc(Br)ccc2oc1=O	GPR151 activ 5.9 | GPR151 conf act inactive | GPR119 ag inactive
Cn1c(=O)c2c(ncn2Cc2ccc(C#N)cc2)n(C)c1=O	none
COc1cccc(N2C(=O)NC(=O)/C(=C/c3ccc(OC)cc3OC)C2=O)c1	none
O=C(CCn1c(=O)oc2ccccc21)N1CCc2c(nc(N3CCCC3)[nH]c2=O)C1	GPR151 activ 5.1 | GPR151 conf act inactive | GPR119 ag inactive
CCC(C)NCCOCCOc1ccc(Cl)cc1Br (stereo not drawn)	none
COc1cc(/C=C2/NC(=O)NC2=O)c(Br)cc1OCc1ccccc1	none
CC1CCCC(NC(=O)C2N(Cc3ccc(F)cc3)C(=O)C3C(C(=O)Nc4ccc(Cl)cc4)C4C=CC32O4)C1C (stereo not drawn)	GPR151 activ 5.3 | GPR151 conf act inactive | GPR119 ag inactive
COc1ccc(NC(=O)CCCCCN2C(=O)c3cccc([N+](=O)[O-])c3C2=O)c(OC)c1	GPR151 activ 7.9 | GPR151 conf act inactive | GPR119 ag inactive
Cc1csc(Sc2ccc([N+](=O)[O-])cc2C(=O)OC(C)C#N)n1 (stereo not drawn)	GPR151 activ 5.3 | GPR151 conf act inactive | GPR119 ag inactive
Cc1nc2sc3c(c2c2nnc(SCC(=O)NC4CC4)n12)CCC(C)C3 (stereo not drawn)	none
COc1ccc(N2CCN(Cc3ccc([N+](=O)[O-])s3)CC2)cc1	MITF inh 56, GPR151 activ 5.1 | GPR151 conf act inactive | GPR119 ag inactive
NC(=O)c1ccc(-n2c(CCC(=O)O)ccc2-c2ccc(F)cc2)cc1	GPR151 activ 9.7 | GPR151 conf act inactive | GPR119 ag inactive
CCOc1ccc(NC(=O)CCC(=O)N/N=C/c2ccc3c(c2)OCO3)cc1	none
CC1(C)C([N+](=O)[O-])CN(Cc2ccccc2)CC1[N+](=O)[O-] (stereo not drawn)	none
COc1ccc(OC)c(NC(=O)COc2ccc(Br)cc2C(C)(C)C)c1	GPR151 activ 5.9 | GPR151 conf act inactive | GPR119 ag inactive
CC1CCCC(C)N1c1nnc(NC(=O)Nc2ccc(F)cc2)s1 (stereo not drawn)	GPR151 activ 5.3 | GPR151 conf act inactive | GPR119 ag inactive
COc1cccc(/C=N/NC(=O)c2ccn(C)n2)c1O	none
CCOc1cc2c3c(c1)C1(OCCO1)C(=O)N3C(C)(C)CC2C (stereo not drawn)	GPR151 activ 5.9 | GPR151 conf act inactive | GPR119 ag inactive
CC(=O)Nc1ccc(NCc2nn3cc(-c4ccc(C)cc4)c4c3n2CCCC4)cc1	none
CCOc1ccc(C(=O)NC(=S)Nc2cccnc2)cc1Cl	GPR151 activ 7.1 | GPR151 conf act inactive | GPR119 ag inactive
CN(C)CC(C)(O)c1ccc2c(c1)CN(Cc1cccc(C(F)(F)F)c1)CCO2 (stereo not drawn)	none
COc1ccc(OC)c(CNCc2ccc3c(c2)OCO3)c1	none
Cc1sc2ncnc(NCc3ccc(Cl)cc3)c2c1C	none
CC(OCc1ccccc1)C(NC(=O)OC(C)(C)C)C(=O)Nc1nccs1 (stereo not drawn)	GPR151 activ 13 | GPR151 conf act inactive | GPR119 ag inactive
O=C(Cc1ccccc1)Nc1cc(Cl)ccc1Cl	none
Cc1ccc(C2=NS(=O)(=O)N(C)C(C(=O)NCC(C)C)=C2)cc1	none
C=CCN1C(=O)/C(=C/c2ccc(OCC(=O)O)cc2)S/C1=N/c1nccs1	GPR151 activ 7.0 | GPR151 conf act inactive | GPR119 ag inactive
CCCCOc1ccc(C(=O)Nc2sc(C)c(C)c2C#N)cc1	GPR151 activ 8.3 | GPR151 conf act inactive | GPR119 ag inactive
O=S(=O)(NCCCN1CCOC(c2ccccc2)C1)c1cccs1 (stereo not drawn)	none
